Compound activity as filed in PubChem BioAssay.
Rows were chosen to be rich in hits. Some 3.4% of all compounds tested hit in one or more screens of this group.
SMARCA2 activ: SMARCA2 (BRM) function activators, primary screen, cell-based, luminescence, high throughput; MG213 cells, MMTV-luciferase reporter, dexamethasone, overnight; activation, % at 9.1 µM; 1% of 370,000 active; AID 652017, 2013; in the data active = activation above about 7.8%
Gli-Sufu antag: Gli-Sufu pathway antagonists, primary screen, luciferase luminescence, Sufu-KO-LIGHT cells, uHTS | inhibition, % at 5 µM | Sufu-KO-LIGHT fibroblasts, Gli luciferase reporter luminescence | 0.74% of 340,000 active;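 active = inhibition above about 55%, limit read from the data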
NR2F2 inh: NR2F2 transcriptional activity inhibitors, primary screen, cell-based, luciferase reporter, HEK293T, luminescence. AID 686940, 2013. COUP transcription factor 2 (Homo sapiens), P24468. 0.7% of 370,000 active. HEK293T NGFI-A luciferase reporter. inhibition, % at 8.6 µM;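 active = inhibition above a per-plate cutoff, mean inhibition of test wells between control levels plus 3 SD, cut at about 38% in these data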;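 note: cells cotransfected with COUP-TFII expression vector driving the NGFI-A reporter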
GalR3 antag: GalR3 antagonists in HEK293 cells, primary screen, cell-based, fluorescence readout. Galanin receptor type 3 (Homo sapiens), O60755. AID 651719, 2012. inhibition, % at 3 µM. 0.44% of 360,000 active. HEK293 GalR3-CNG cAMP membrane potential fluorescence; galR3 body fused to GalR1 C-terminus;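 active = inhibition above the screen-wide average plus 3 SD, cut at about 13% in these data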;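 note: forskolin and galanin both at EC90 stimulate the cells; cAMP rise reported by CNG channel membrane potential dye signal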
Target sequence (O60755 1-299 limits assumed): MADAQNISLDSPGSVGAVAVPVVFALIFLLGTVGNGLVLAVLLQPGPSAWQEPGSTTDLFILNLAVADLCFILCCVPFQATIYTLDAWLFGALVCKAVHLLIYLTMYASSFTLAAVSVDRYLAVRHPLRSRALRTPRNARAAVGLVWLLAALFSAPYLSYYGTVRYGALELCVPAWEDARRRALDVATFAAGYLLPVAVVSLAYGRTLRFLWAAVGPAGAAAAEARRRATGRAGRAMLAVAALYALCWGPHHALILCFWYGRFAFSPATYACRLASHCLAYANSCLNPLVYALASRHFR
Cardio protect: cardioprotection against H2O2-induced cell death, primary screen, uHTS, H9c2 cells, ATPLite luminescence; H9c2 cardiomyocytes, H2O2 injury protection, 2 h; protection from H2O2 cell death, % at 20 µM; 0.63% of 360,000 active; AID 588492, 2011;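 active = compounds giving at least 50% protection of heart cells from peroxide-induced death in the single-dose screen, raw or plate-pattern-corrected value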
FXN GAA850 act: FXN promoter activators, primary screen, cell-based, luciferase luminescence, HEK293 lucGAA850 | HEK293 lucGAA850 FXN promoter luciferase reporter, 24 h; percent of 10 µM SAHA response | activation, % at 6 µM | 0.56% of 360,000 active;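 active = activation above the average of all compounds screened plus 3 SD, cutoff fixed separately per campaign, cut at about 7.5% in these data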
GAA30 FXN cntr: GAA30 FXN promoter activators, confirmation, counter-screen for GAA850 frataxin promoter activator project, cell-based, luminescence, HEK293, lucGAA30, triplicate; shares compounds with FXN GAA850 act; HEK293 lucGAA30 FXN promoter luciferase, 24 h; DMSO = 0%, 5 µM ipriflavone = 100%; activation, % at 6 µM; 66% of 1,900 active; AID 588350, 2011;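 active = mean activation above the mean of solvent-only control wells plus 3 SD, cut at about 22% in these data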;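 note: counterscreen of GAA850 promoter hits where activity marks nonselective or luminescence artifacts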
GAA850 confirm: FXN GAA850 promoter activators in reporter cells, confirmation, cell-based, luminescence, HEK293 lucGAA850, triplicate; shares compounds with FXN GAA850 act; HEK293 lucGAA850 FXN promoter luciferase reporter, 24 h; 100% = activation by SAHA; activation, % at 6 µM; 86% of 1,900 active;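 active = mean activation above a set limit taken from the primary screen, cut at about 8% in these data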
Numbers stand for hits; – = inactive; · = no result given.

SMILES | SMARCA2 activ | Gli-Sufu antag | NR2F2 inh | GalR3 antag | Cardio protect | FXN GAA850 act | GAA30 FXN cntr | GAA850 confirm
COn1c(-c2ccc(Cl)cc2)nc2ccc(Cl)cc21 | – | – | – | – | – | – | · | ·
Cc1ccc(NC(=O)c2sc3ccccc3c2Cl)nc1 | – | – | – | – | – | 8.4 | 105.1 | 15.6
Cc1cc2c(c(=O)o1)[C@@]1(C(=O)Nc3ccccc31)C1=C(CCCC1=O)O2 | – | · | – | – | · | · | · | ·
CCOc1ccc(Nc2ncnc3c2cnn3-c2ccccc2)cc1 | – | – | – | – | – | 12.8 | 67.3 | 21.5
CCOC(=O)c1sc(-c2ccc(OC)cc2)cc1N | – | – | – | – | – | 9.7 | 109 | 30
O=C(CC1CCCC1)Nc1nc2ccccc2[nH]1 | – | – | – | – | – | – | · | ·
CN1[C@@H](COCc2ccccc2)C=CS1(=O)=O | – | · | – | – | – | · | · | ·
Cc1ccc(CN2CCCCC(NC(=O)C(C)(C)C)C2=O)cc1 (stereo not drawn) | – | · | – | · | · | · | · | ·
CC(C)(C)n1nc(-c2ccc(Cl)cc2)c2c(N)ncnc21 | – | – | – | – | – | 11 | 64 | –
COc1cccc(CNC(=O)Cn2cc3c(n2)CCCC3)c1 | – | – | – | – | – | 15.9 | 22.9 | 10.0
COc1ccc(CN2CCC(=O)N(CCO)CC2)cc1OC | – | – | – | – | – | – | · | ·
COCCCN(C(=S)NC(=O)C12CC3CC(CC(C3)C1)C2)c1c(N)n(Cc2ccccc2)c(=O)[nH]c1=O | – | – | – | – | – | 8.4 | – | 8.2
C=CCNc1nc(Nc2ccccc2F)nc(OCC)n1 | – | – | – | – | – | 9.4 | 80.2 | 35.5
Fc1ccc(Nc2nc(-c3ccncc3)cs2)cc1 | – | – | – | – | – | 7.9 | 88.7 | 32.8
COc1ccc(NC(=O)COc2ccccc2)cc1NC(=O)c1ccco1 | – | – | – | – | – | – | · | ·
OCC1CCCN(C(=S)Nc2ccc(Oc3ccccc3)cc2)C1 (stereo not drawn) | – | – | – | – | – | 10.8 | 105.4 | 34.2
Cc1cc(Nc2ccc(Cl)cc2)nc(NCc2ccccc2)n1 | – | – | – | – | – | 14 | – | 10
CC(=O)c1ccc(NC(=S)NC(=O)c2c(Cl)c(C)nn2C)cc1 | – | – | – | – | – | 8.8 | 23.2 | –
CC[C@@]12C(=O)N(c3cccc(F)c3)C(=O)N1[C@H](c1ccc(OC)cc1)[C@@H]1C(=O)N(C(C)(C)C)C(=O)[C@@H]12 | – | – | – | – | – | 11 | 43 | 18
CNc1oc(/C=C/c2ccccc2)nc1C#N | – | – | – | – | – | 8.3 | 133 | 40
O=C(NC(=S)Nc1ccc(N2CCCC2)cc1)c1ccccc1[N+](=O)[O-] | – | – | – | – | – | 8.8 | 53.1 | 13.2
CCOc1ccccc1-c1nc(-c2cc3ccc(C)cc3[nH]c2=O)no1 | – | – | – | – | – | – | · | ·
O=C(N/N=C/c1sc(N2CCOCC2)nc1-c1ccccc1)c1ccc(O)cc1 | – | – | – | – | – | – | · | ·
CCn1ncc(C2=NOC(C(=O)NCc3ccc(OC)cc3)C2)c1C (stereo not drawn) | – | – | – | – | – | – | · | ·
COCCNc1nnc(SC(C)C(=O)Nc2ccc(-c3nc4ccc(C)cc4s3)cc2)s1 (stereo not drawn) | – | – | – | – | – | 8.8 | 74 | 29
SMILES | SMARCA2 activ | Gli-Sufu antag | NR2F2 inh | GalR3 antag | Cardio protect | FXN GAA850 act | GAA30 FXN cntr | GAA850 confirm
NS(=O)(=O)c1ccc(CCNC(=O)CCNS(=O)(=O)c2ccccc2C(F)(F)F)cc1 | – | – | – | – | – | – | · | ·
COc1ccccc1Cc1c(-c2ccccc2)nc2ccc(Br)cn12 | – | · | – | – | – | · | · | ·
NC[C@H](O)c1ccc(O)c(O)c1 | – | – | – | · | – | 7.6 | – | –
O=C(/C=C/c1ccc(O)c(O)c1)c1ccccc1O | – | – | – | – | – | 13 | 75 | 35
O=C(/C=C/c1ccccc1)c1c[nH]c2ccccc12 | – | – | – | – | – | 12.2 | 141.6 | 52.2
Cc1c(Cl)cccc1NC(=O)CN1CCN(CCN=CC2=C(O)CC(c3ccccc3)CC2=O)CC1 (stereo not drawn) | – | – | – | – | – | – | · | ·
CC1CCN(c2ccc(NC(=S)NC(=O)c3ccco3)cc2)CC1 | – | – | – | – | – | 7.9 | 68.7 | 31.9
CCS/C(N)=N/N=C/c1cc(C)ccc1O | – | – | – | – | – | – | · | ·
C[C@H]1c2cccc(O)c2C(=O)C2C(=O)C3(O)C(=O)C(C(N)=O)C(=O)[C@@H](N(C)C)[C@@H]3[C@@H](O)[C@@H]21 (stereo partly drawn) | – | – | – | · | – | 14 | 41 | 13
CC1=NN(c2ccccc2)C(=O)/C1=C\C=C\c1ccccc1 | – | – | – | – | – | 8.6 | – | 14
Cc1nc2sccn2c(=O)c1S(=O)(=O)Nc1ccc(N2CCOCC2)c(Cl)c1 | – | – | – | · | – | – | · | ·
COc1ccc(OC)c(/C=C/C(=O)N2C(=O)c3cccc(N)c3C2=O)c1 | – | – | – | – | – | 9.2 | – | 8.9
O=C(NCCCN1CCOCC1)c1cc(-c2ccc(F)cc2)on1 | – | – | – | – | – | 9.9 | 48 | 18
COc1cnn(-c2ccc(C)cc2)c(=O)c1SCc1ccccc1 | – | – | – | – | – | 7.9 | 65.6 | 24.8
COc1ccc(Cc2nnc(N=Nc3c(O)[nH]c4ccc(Br)cc34)[nH]c2=O)cc1 | – | – | – | – | – | – | · | ·
COc1ccccc1NS(=O)(=O)c1cccc(C(=O)N/N=C2\CC(=O)CC(C)(C)C2)c1 | – | – | – | – | – | – | · | ·
Cc1ccccc1CS(=O)(=O)Cc1ccc(C(=O)Nc2ccccc2C)o1 | – | · | – | · | · | · | · | ·
COC(=O)CC1C(=O)NCCN1C(=O)CSc1nc2ccccc2s1 (stereo not drawn) | – | – | – | – | – | – | · | ·
Cc1ccc([N+](=O)[O-])cc1N/C=C/C(=O)c1ccco1 | – | – | – | – | – | 9.3 | 27.3 | 24.8
O=C(c1cc(COc2ccc3c(c2)CCCC3)on1)N1CCCC1 | – | · | – | – | – | – | · | ·
